The nature of assay [1]: NCI Yeast Anticancer Drug Screen. Data for the rad50 strain (AID 155).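 Note: 0% = growth of vehicle-only cultures of the same strain.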 The conditions noted are these: S. cerevisiae rad50 strain growth inhibition, active compounds read high. The gist of the method:
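Genetically altered yeast (DNA repair pathway); compound treatment; growth inhibition vs vehicle ctrl.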

Assay [2] in a line: NCI Yeast Anticancer Drug Screen. Data for the mec2-1 strain (AID 157). The note with it: S. cerevisiae mec2-1 strain, active compounds read high. The gist of the method: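 mec2-1 yeast strain, carrying an alteration in DNA damage repair or cell cycle control, was exposed to compounds; growth inhibition was measured relative to vehicle-treated controls.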
A short description of assay [3]: NCI Yeast Anticancer Drug Screen. Data for the sgs1 mgt1 strain (AID 161).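 Note: 0% = growth of cultures given vehicle only.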 The note with it: S. cerevisiae sgs1 mgt1 strain, active compounds read high. The gist of the method:
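Percent growth inhibition was derived by comparing compound-exposed mutant yeast with vehicle-exposed cultures. The strain carries alterations in DNA damage repair.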

A short description of assay [4]: NCI Yeast Anticancer Drug Screen. Data for the cln2 rad14 strain (AID 165).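 Note: 0% = growth equal to vehicle treated cultures.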 The note with it: S. cerevisiae cln2 rad14 strain, active compounds read high. The gist of the method: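 Yeast carrying cln2 and rad14 alterations (cell cycle control and DNA damage repair) were exposed to compounds. Growth inhibition was measured against vehicle-treated controls.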
Assay [5] in a line: NCI Yeast Anticancer Drug Screen. Data for the bub3 strain (AID 167). The conditions noted are these: S. cerevisiae bub3 mutant strain, active compounds read high. The gist of the method:
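Yeast carrying a defined mutation is treated with each compound, and growth is compared with that of vehicle-exposed cells to give inhibition.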

Assay [6] in a line: NCI Yeast Anticancer Drug Screen. Data for the mlh1 rad18 strain (AID 175). The conditions noted are these: S. cerevisiae mlh1 rad18 strain growth inhibition, active compounds read high. In outline:
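Growth inhibition of the yeast strain was measured after compound exposure and expressed relative to vehicle-treated controls. The strain carries defined defects in DNA damage repair.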

[7] abbreviates: at 5.0 µM (retest, dose inferred, filed as 0.5).
Setting [8] is: at 50.0 µM (retest, dose inferred, filed as 5.0).

Compounds without any hit were thinned out: in the full panel of roughly 79,000, 15% have a hit. A number with no mark means an inactive call. Activity calls are given as the source filed them. Cut-off read from the data, not from the text of the source: active = growth inhibition above about 70%; inactive = the rest.

For the compound `O=C(O)CSc1nc(-c2ccccc2)c(-c2ccccc2)n1-c1ccccn1`, the growth inhibition was 1% in assay [1] (setting [7]); 5% in assay [1] (setting [8]); 76.2% (active) in assay [1] (at 50.0 µM); -6% in assay [2] (setting [7]); -10% in assay [2] (setting [8]); 40.5% in assay [2] (at 50.0 µM). Also, the growth inhibition in assay [3] (setting [7]) is -12%; in assay [3] (setting [8]), 4%; in assay [3] (at 50.0 µM), 82.8% (active); in assay [4] (setting [7]), 18%; in assay [4] (setting [8]) it was 4%; in assay [4] (at 50.0 µM), 61.8%. For the same compound, the growth inhibition in assay [5] (setting [7]) is -13%; in assay [5] (setting [8]), -9%; in assay [5] (at 50.0 µM), 47.4%; in assay [6] (setting [7]), 8%; in assay [6] (setting [8]), 6%; in assay [6] (at 50.0 µM), 11.2%.

On to `COC(=O)c1ncc(Cl)cc1Cl`, for which the growth inhibition is 3% in assay [1] (setting [7]); -4% in assay [1] (setting [8]); 59.9% in assay [1] (at 50.0 µM); 0% in assay [2] (setting [7]); -7% in assay [2] (setting [8]); 39.8% in assay [2] (at 50.0 µM). The growth inhibition is 0% in assay [3] (setting [7]); -7% in assay [3] (setting [8]); 58.8% in assay [3] (at 50.0 µM); 7% in assay [4] (setting [7]); -7% in assay [4] (setting [8]); 22.1% in assay [4] (at 50.0 µM). The growth inhibition is 1% in assay [5] (setting [7]); -19% in assay [5] (setting [8]); 38.4% in assay [5] (at 50.0 µM); 0% in assay [6] (setting [7]); -1% in assay [6] (setting [8]); 46.4% in assay [6] (at 50.0 µM).

For the compound `CC(=O)N1CCC(Cc2ccccc2)CC1`, the growth inhibition in assay [1] (setting [7]) was -105%; in assay [1] (setting [8]) it was 95% (active); in assay [1] (at 50.0 µM) it was 2.3%; in assay [2] (setting [7]), -46%; in assay [2] (setting [8]) it was 80% (active); in assay [2] (at 50.0 µM) it was 18.3%. For the same compound, the growth inhibition in assay [3] (setting [7]) is -49%; in assay [3] (setting [8]) it was 92% (active); in assay [3] (at 50.0 µM), 11.2%; in assay [4] (setting [7]), -55%; in assay [4] (setting [8]) it was 70% (active); in assay [4] (at 50.0 µM), 56.9%. In addition, the growth inhibition is -51% in assay [5] (setting [7]); 89% (active) in assay [5] (setting [8]); 22.4% in assay [5] (at 50.0 µM); -103% in assay [6] (setting [7]); 91% (active) in assay [6] (setting [8]); 25% in assay [6] (at 50.0 µM).

As to `CCOC(=O)CC(NC(=O)c1[nH]cnc1/N=N/N(C)C)C(=O)OCC` (stereo not given), the growth inhibition is -24% in assay [1] (setting [7]); 95% (active) in assay [1] (setting [8]); 89.1% (active) in assay [1] (at 50.0 µM); -8% in assay [2] (setting [7]); 97% (active) in assay [2] (setting [8]); 91.5% (active) in assay [2] (at 50.0 µM). Also, the growth inhibition was -16% in assay [3] (setting [7]); 95% (active) in assay [3] (setting [8]); 90.6% (active) in assay [3] (at 50.0 µM); -11% in assay [4] (setting [7]); 96% (active) in assay [4] (setting [8]); 91% (active) in assay [4] (at 50.0 µM). The growth inhibition in assay [5] (setting [7]) was -12%; in assay [5] (setting [8]), 97% (active); in assay [5] (at 50.0 µM), 91.8% (active); in assay [6] (setting [7]) it was -24%; in assay [6] (setting [8]) it was 97% (active); in assay [6] (at 50.0 µM), 78% (active).

`S=c1[nH]c2ccc(Cl)cc2s1`: the growth inhibition in assay [1] (setting [7]) was -22%; in assay [1] (setting [8]), 54%; in assay [1] (at 50.0 µM), 72.9% (active); in assay [2] (setting [7]) it was -2%; in assay [2] (setting [8]), 69%; in assay [2] (at 50.0 µM) it was 65.8%. Moreover, the growth inhibition is -13% in assay [3] (setting [7]); 92% (active) in assay [3] (setting [8]); 82.2% (active) in assay [3] (at 50.0 µM); -60% in assay [4] (setting [7]); 31% in assay [4] (setting [8]); 83.8% (active) in assay [4] (at 50.0 µM). Further, the growth inhibition in assay [5] (setting [7]) is -19%; in assay [5] (setting [8]), 77% (active); in assay [5] (at 50.0 µM), 42%; in assay [6] (setting [7]) it was -19%; in assay [6] (setting [8]), 91% (active); in assay [6] (at 50.0 µM), 87.2% (active).

For the compound `COc1ccc(C2SCC(=O)N2c2nncs2)cc1` (stereo not given), the growth inhibition in assay [1] (setting [7]) was -1%; in assay [1] (setting [8]), 5%; in assay [1] (at 50.0 µM), 50.1%; in assay [2] (setting [7]), -3%; in assay [2] (setting [8]), 1%; in assay [2] (at 50.0 µM), 3.55%. Further, the growth inhibition in assay [3] (setting [7]) was -1%; in assay [3] (setting [8]) it was 3%; in assay [3] (at 50.0 µM), 9.5%; in assay [4] (setting [7]), 2%; in assay [4] (setting [8]), 7%; in assay [4] (at 50.0 µM) it was -8.95%. Besides, the growth inhibition is 4% in assay [5] (setting [7]); 12% in assay [5] (setting [8]); 21.7% in assay [5] (at 50.0 µM); 2% in assay [6] (setting [7]); 5% in assay [6] (setting [8]); 13.8% in assay [6] (at 50.0 µM).

For `CCOC(=O)C(C)(c1c(C)[nH]c2ccccc12)c1c(C)[nH]c2ccccc12`, the growth inhibition in assay [1] (setting [7]) is 1%; in assay [1] (setting [8]), 96% (active); in assay [1] (at 50.0 µM), 94.8% (active); in assay [2] (setting [7]), -1%; in assay [2] (setting [8]), 94% (active); in assay [2] (at 50.0 µM), 95.6% (active). For the same compound, the growth inhibition was 3% in assay [3] (setting [7]); 87% (active) in assay [3] (setting [8]); 95.8% (active) in assay [3] (at 50.0 µM); 4% in assay [4] (setting [7]); 95% (active) in assay [4] (setting [8]); 93% (active) in assay [4] (at 50.0 µM). For the same compound, the growth inhibition in assay [5] (setting [7]) is 6%; in assay [5] (setting [8]), 96% (active); in assay [5] (at 50.0 µM) it was 95.5% (active); in assay [6] (setting [7]) it was 5%; in assay [6] (setting [8]), 92% (active); in assay [6] (at 50.0 µM) it was 95.3% (active).

Regarding `Cc1nc(Nc2c(C)cccc2C)c2c(C)c[nH]c2n1`, the growth inhibition in assay [1] (setting [7]) is -2%; in assay [1] (setting [8]), 2%; in assay [1] (at 50.0 µM), 86.8% (active); in assay [2] (setting [7]), -5%; in assay [2] (setting [8]) it was 3%; in assay [2] (at 50.0 µM), 69.1%. The growth inhibition in assay [3] (setting [7]) is 0%; in assay [3] (setting [8]), 1%; in assay [3] (at 50.0 µM), 85.2% (active); in assay [4] (setting [7]) it was -1%; in assay [4] (setting [8]), -1%; in assay [4] (at 50.0 µM) it was 27.2%. The growth inhibition in assay [5] (setting [7]) is -4%; in assay [5] (setting [8]), -2%; in assay [5] (at 50.0 µM) it was 75.5% (active); in assay [6] (setting [7]) it was -2%; in assay [6] (setting [8]), -5%; in assay [6] (at 50.0 µM) it was 90.3% (active).

As to `Cn1c(N)c(N=Nc2ccc(S(N)(=O)=O)cc2)c(=O)n(C)c1=O`, the growth inhibition in assay [1] (setting [7]) is 0%; in assay [1] (setting [8]), 24%; in assay [1] (at 50.0 µM), -23.8%; in assay [2] (setting [7]), 22%; in assay [2] (setting [8]), -4%; in assay [2] (at 50.0 µM) it was -6.75%. Besides, the growth inhibition in assay [3] (setting [7]) was 7%; in assay [3] (setting [8]), 10%; in assay [3] (at 50.0 µM), -36.8%; in assay [4] (setting [7]), 27%; in assay [4] (setting [8]) it was 8%; in assay [4] (at 50.0 µM) it was 28.7%. In addition, the growth inhibition was 6% in assay [5] (setting [7]); 9% in assay [5] (setting [8]); -44.8% in assay [5] (at 50.0 µM); 5% in assay [6] (setting [7]); 10% in assay [6] (setting [8]); -9.4% in assay [6] (at 50.0 µM).

As for `Cc1c(C)c2cc3c(=O)ccoc3c(C)c2oc1=O`, the growth inhibition in assay [1] (setting [7]) was 32%; in assay [1] (setting [8]), 76% (active); in assay [1] (at 50.0 µM) it was 48.1%; in assay [2] (setting [7]), 1%; in assay [2] (setting [8]), 38%; in assay [2] (at 50.0 µM), 19.6%. The growth inhibition is -11% in assay [3] (setting [7]); 21% in assay [3] (setting [8]); 30.5% in assay [3] (at 50.0 µM); 8% in assay [4] (setting [7]); 45% in assay [4] (setting [8]); 42% in assay [4] (at 50.0 µM). Moreover, the growth inhibition in assay [5] (setting [7]) is -1%; in assay [5] (setting [8]), 52%; in assay [5] (at 50.0 µM), 30.4%; in assay [6] (setting [7]), -11%; in assay [6] (setting [8]), 68%; in assay [6] (at 50.0 µM), 69.6%.

The values are drawn from PubChem BioAssay (NCI).
